Source: PubChem BioAssay AID1159580 (chemical genetic matrix, 2015)
Where “and” joins values, the source holds several entries; their conditions need not be identical. Equal entries are not always repeated. The whole screen tested about 5,500 compounds, of which about 2,000 (36%) were called active. Roughly 18% stayed inconclusive and do not appear here. No stated cut-off is given here; in the data, active means normalized growth mostly below about 0.91 (no sharp cut-off); inconclusive means no clear call, values can overlap the other calls; inactive means mostly above about 0.92. This is one part of the list.

Test: chemical genetic growth profiling, strain panel (AID 1159580);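 further: tested at 20 µM; growth read once vehicle control cultures reached saturation at 30 °C; 1 = growth at the plate median or of vehicle wells; lower values mean less growth of the strain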
Settings: S. cerevisiae deletion strains, growth OD

Measured: normalized growth

N[C@H](Cc1cc(I)c(Oc2ccc(O)c(I)c2)c(I)c1)C(=O)O
inactive: locus YAL013W, strain DEP1, hits give low values 1.01 | locus YAL021C, strain ccr4, hits give low values 1.03 | locus YAL026C, strain drs2, hits give low values 0.982 | locus YAL030W, strain snc1, hits give low values 1 | locus YBL061C, strain skt5, hits give low values 0.994 | locus YBR021W, strain FUR4, hits give low values 0.989 | locus YBR023C, strain chs3, hits give low values 0.986 | locus YBR171W, strain sec66, hits give low values 0.996 | locus YBR229C, strain ROT2, hits give low values 1 | locus YBR231C, strain swc5, hits give low values 1 | locus YBR279W, strain paf1, hits give low values 0.991 | locus YCL011C, strain gbp2, hits give low values 1 | locus YCL016C, strain dcc1, hits give low values 0.981 | locus YCL029C, strain bik1, hits give low values 1.01 | locus YCL061C, strain MRC1, hits give low values 0.987 | locus YCL069W, strain vba3, hits give low values 1 | locus YCR088W, strain abp1, hits give low values 1 | locus YDL005C, strain med2, hits give low values 1 | locus YDL035C, strain GPR1, hits give low values 0.992 | locus YDL040C, strain nat1, hits give low values 1.01 | locus YDL074C, strain BRE1, hits give low values 0.939 | locus YDL101C, strain DUN1, hits give low values 0.998 | locus YDL134C, strain PPH21, hits give low values 1 | locus YDL185W, strain tfp1, hits give low values 0.996 | locus YDL192W, strain arf1, hits give low values 0.987 | locus YDR001C, strain nth1, hits give low values 1.01 | locus YDR069C, strain doa4, hits give low values 0.992 | locus YDR101C, strain arx1, hits give low values 0.974 | locus YDR137W, strain rgp1, hits give low values 0.985 | locus YDR150W, strain NUM1, hits give low values 1.05 | locus YDR159W, strain sac3, hits give low values 0.978 | locus YDR162C, strain NBP2, hits give low values 0.999 | locus YDR195W, strain ref2 1 | locus YDR297W, strain sur2, hits give low values 0.996 | locus YDR334W, strain swr1, hits give low values 0.997 | locus YDR335W, strain msn5, hits give low values 0.999 | locus YDR388W, hits give low values 0.985 | locus YDR392W, strain spt3, hits give low values 0.748 | locus YDR502C, strain sam2, hits give low values 0.977 | locus YEL003W, strain gim4, hits give low values 0.998 | locus YEL037C, strain rad23, hits give low values 1 | locus YEL061C, strain CIN8 (second series), hits give low values 1 | locus YEL061C, strain CIN8, hits give low values 1.01 | locus YER015W, strain faa2, hits give low values 1 | locus YER016W, strain bim1, hits give low values 0.995 | locus YER110C, hits give low values 1 | locus YER111C, strain swi4, hits give low values 0.993 | locus YER155C, strain BEM2 (second series), hits give low values 0.958 | locus YER155C, strain BEM2, hits give low values 0.997 | locus YER167W, strain BCK2, hits give low values 0.946 | locus YFR010W, strain ubp6, hits give low values 0.997 | locus YGL078C, strain dbp3, hits give low values 0.98 | locus YGL086W, strain mad1, hits give low values 0.946 | locus YGL167C, strain pmr1, hits give low values 1 | locus YGL173C, strain kem1, hits give low values 0.952 | locus YGL227W, strain vid30, hits give low values 0.993 | locus YGL240W, strain doc1, hits give low values 0.973 | locus YGL248W, strain PDE1, hits give low values 0.998 | locus YGL253W, strain hxk2, hits give low values 0.981 | locus YGR078C, strain PAC10, hits give low values 0.966 | locus YGR135W, strain pre9, hits give low values 0.959 | locus YGR229C, strain SMI1, hits give low values 0.981 | locus YGR252W, strain gcn5, hits give low values 0.87 | locus YHR013C, strain ard1, hits give low values 0.971 | locus YHR027C, strain rpn1, hits give low values 0.997 | locus YHR030C, strain SLT2, hits give low values 0.997 and 1.05 | locus YHR079C, strain IRE1 (second series), hits give low values 0.999 | locus YHR079C, strain IRE1, hits give low values 1.05 | locus YHR094C, strain hxt1, hits give low values 0.999 | locus YHR129C, strain ARP1, hits give low values 1 | locus YHR142W, strain chs7, hits give low values 0.964 | locus YHR200W, strain rpn10, hits give low values 0.992 | locus YIL066C, strain RNR3, hits give low values 0.951 | locus YIL073C, strain SPO22, hits give low values 0.967 | locus YIL125W, strain kgd1, hits give low values 0.99 | locus YIR030C, strain dcg1, hits give low values 0.993 | locus YJL092W, strain hpr5, hits give low values 0.998 | locus YJL095W, strain BCK1, hits give low values 0.964 and 1.04 | locus YJL115W, strain asf1, hits give low values 0.998 | locus YJL129C, strain trk1, hits give low values 0.97 | locus YJL134W, strain LCB3, hits give low values 1 | locus YJL154C, strain vps35, hits give low values 1 | locus YJL168C, strain set2, hits give low values 0.996 | locus YJL187C, strain SWE1 (second series), hits give low values 1.01 | locus YJL187C, strain SWE1, hits give low values 1.01 | locus YJR043C, strain POL32, hits give low values 0.996 | locus YJR066W, strain TOR1, hits give low values 0.99
active: locus YBR009C, strain hhf1, hits give low values 0.893 | locus YDR318W, strain mcm21, hits give low values 0.917 | locus YJL095W, strain BCK1 (second series), hits give low values 0.865 | locus YJL164C, strain tpk1, hits give low values 0.911 | locus YJL166W, strain qcr8, hits give low values 0.884
